# The whole screen tested about 340,000 compounds, of which about 6,400 (1.9%) were called active. Inconclusive results (about 4%) are left out. Calls follow the shape of the dose curve; as a rule, active = well fitted falling curve with a large enough effect; inconclusive = small, poorly fitted or top-dose-only effect; inactive = no such curve, though single readings can be large or run the other way. The list comes from a sample in which actives are over-represented; it also holds similar structures and randomly drawn compounds. Entries that show only a call come without a potency.
# Target: ATP-dependent Clp protease proteolytic subunit (Bacillus subtilis (strain 168)) (UniProt P80244)
# Assay: qHTS Assay for Activators of ClpP; also: the source files actives as falling curves though it sought activators and does not explain the sign; nearly all actives have a fitted effect of over 65% in size
# Conditions: purified B. subtilis ClpP, FRET peptide cleavage, 20 min; series mostly up to 57.5 µM
# Method in brief: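 Buffer: 100 mM Tris/HCl pH8, 100 mM KCl, 0.05% low protease BSA, 2.5% glycerol, 0.01% Tween-20. ClpP 10 microg/mL final; 20 min RT; delta FRET normalized to ADEP and DMSO controls.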
# Potency is read from the fitted curve at half-maximal effect.
# Chain of ATP-dependent Clp protease proteolytic subunit (Bacillus subtilis (strain 168)) (P80244 whole entry, looked up): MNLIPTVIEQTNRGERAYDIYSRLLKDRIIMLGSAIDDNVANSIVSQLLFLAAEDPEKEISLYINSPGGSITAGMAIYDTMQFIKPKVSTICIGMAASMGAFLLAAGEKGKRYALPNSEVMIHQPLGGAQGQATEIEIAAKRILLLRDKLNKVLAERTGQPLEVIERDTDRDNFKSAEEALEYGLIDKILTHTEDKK
row,Compound,Potency
1,COc1cccc(CNc2nc(NCc3cccs3)nc3ccsc23)c1,inactive
2,COCCNC(=O)C1(C)CCCN(Cc2cccc(F)c2)C1 (stereo unspecified),inactive
3,COc1ccc2nc(C)cc(Nc3cccc(C(=O)O)c3)c2c1,inactive
4,CC(C)(C(=O)N1CCC1(C)C(=O)NS(=O)(=O)c1ccc(Br)cc1)c1ccccc1 (stereo unspecified),inactive
5,Cc1nn(-c2ncc(C(F)(F)F)cc2Cl)c(=O)n1-c1ccccc1,inactive
6,CC1(C)CC(=O)c2cc(C(=O)NCc3ccccc3)c(=O)[nH]c2C1,inactive
7,CCCCn1c(N)c(N(CCC(C)C)C(=O)c2ccc(COc3ccccc3)o2)c(=O)[nH]c1=O,inactive
8,Cc1c(C(=O)CN2CCOCC2)[nH]c2ccccc12,inactive
9,O=C(COc1coc(CN2CCN(c3ccccc3F)CC2)cc1=O)N1CCc2ccccc21,inactive
10,CCOC(=O)c1ccc(COC(=O)CCc2nc(-c3ccccc3)c(-c3ccccc3)o2)cc1,28.2 µM (active)
11,COc1cccc(CN2CCC(C(=O)NC(c3ccc4c(c3)OCO4)c3ccccn3)CC2)c1 (stereo unspecified),inactive
12,CC1(C(=O)Nc2ccc3c(c2)OCCO3)CSCC(=O)N1CCOc1ccccc1 (stereo unspecified),inactive
13,CCOC(=O)c1ccc(NC(=O)CNC(=O)c2ccco2)cc1,inactive
14,Cc1ccc(S(=O)(=O)N2CCN(c3nc(-n4cnc5ccccc54)nc4ccccc34)CC2)cc1,inactive
15,O=C(c1ccc(C(F)(F)F)cc1)N1CCC(=O)N([C@H](COCc2ccccc2)Cc2ccccc2)CC1,inactive
16,O=c1[nH]cnc2c1c(-c1ccccc1)cn2-c1ccc(F)cc1,inactive
17,Cc1cccc(C)c1NC(=O)CN1CCN(c2ccc(F)cc2)CC1,inactive
18,O=C(COc1ccccc1Cl)N1N=C(c2cccs2)CC1c1ccco1 (stereo unspecified),inactive
19,C=CCn1c(-c2ccc(Cl)cc2)ccc(C#N)c1=O,28.2 µM (active)
20,CCc1nc(Nc2ccc3nccnc3c2)c2oc3ccccc3c2n1,28.2 µM (active)
21,O=C(NCc1ccc(F)cc1)c1ccc2nc(N3CCCCC3)sc2c1,35.5 µM (active)

row,Compound,Potency
1,Cc1cc(=O)c2ccc(NC(=O)c3ccccc3)cc2[nH]1,inactive
2,COc1ccc(OCc2ccc(-c3nc(C#N)c(N4CCN(c5ccccc5)CC4)o3)o2)cc1,inactive
3,CCN1C(=O)[C@H]2[C@@H](c3ccc(-c4ccc(F)cc4)cc3)N[C@@](Cc3ccccc3)(C(=O)OC)[C@H]2C1=O,inactive
4,CC(C)NC(=O)C1(C)CCCCN1Cc1cccc(C(F)(F)F)c1 (stereo unspecified),inactive
5,CCOC(=O)C(=O)C1C(=O)Nc2ccccc21 (stereo unspecified),inactive
6,CC1(C)OC(=O)C2=C(C[C@@H](C3CCCC3)O[C@@H]2c2ccc(Cl)cc2)O1,inactive
7,CCc1ccccc1OCCSc1nc(-c2cccs2)nc2cc(=O)[nH]n12,inactive
8,c1ccc(CCc2ccccn2)cc1,inactive
9,CCCCCn1nnnc1-c1nc2cc3ccccc3cc2[nH]c1=O,inactive
10,Cc1cc(NC(=O)CSCC(=O)NC(C)c2ccccc2)no1 (stereo unspecified),inactive
11,COc1ccc(Nc2cc(C(=O)NCCCN(C)c3ccccc3)c3ccccc3n2)c(OC)c1,inactive
12,Cc1ccc(C(O)c2ncc(-c3ccccc3F)[nH]2)cc1F (stereo unspecified),inactive
13,Cc1cc(C)n2c(NCc3ccccc3)c(CC(C)C)nc2n1,inactive
14,O=C(Cc1ccccc1)Nc1sc2c(c1C(=O)Nc1ccc(Br)cc1)CCC2,inactive
15,c1ccc(-n2nc3ccccc3n2)cc1,25.1 µM (active)
16,Cc1cn([C@H]2C[C@H](O)[C@@H](/C=C/C(=O)NCCCc3ccccc3)O2)c(=O)[nH]c1=O,inactive
17,O=C(Nc1nnc([C@H]2C[C@H](O)[C@@H](CO)O2)s1)c1cccc(Cl)c1,inactive
18,Cc1cc(=O)[nH]c(SCc2cc(Cl)ccc2OC(F)F)n1,inactive
19,Cc1nc2ccccc2nc1CC(O)(c1ccccc1)c1ccccc1,inactive
20,CCC(CC)C(C(=O)NC1CCCC1)N1CCN(c2cc(C)nc3ccccc23)CC1 (stereo unspecified),inactive
21,CCCCOCCCNC(=O)C[C@@H]1C[C@@]2(C(=O)OCC)CCCC=C2N(CCC2=CCCCC2)C1=O,inactive

row,Compound,Potency
1,Cc1nc2sccn2c(=O)c1S(=O)(=O)NCCc1ccccc1,inactive
2,Cc1ccc(-c2ccc(CCC(=O)O)n2-c2ccc(C(N)=O)cc2)cc1,inactive
3,Cc1nc(N2CCOCC2)nc2c1CCCC2,28.2 µM (active)
4,CC(C(=O)O)N1C(=O)c2cccc3cccc1c23 (stereo unspecified),inactive
5,CCC(c1nnnn1-c1ccc2c(c1)OCCO2)N1CCN(c2ccc(C(F)(F)F)cn2)CC1 (stereo unspecified),inactive
6,CC(=O)Oc1ccc(NC(=O)CCC2CCCCC2)c(C(=O)O)c1,22.4 µM (active)
7,Nc1ncnc2nnsc12,inactive
8,COC(=O)[C@@]12C[C@@H](CC(=O)NCCCCc3ccccc3)C(=O)N(CCc3ccc(OC)c(OC)c3)C1=CCC(C)(C)C2,inactive
9,CCc1nc(N2CCN(C(C)=O)CC2)c2c3c(sc2n1)CCCC3,inactive
10,CC1(C)C=Cc2c(ccc(C(=O)/C=C/c3ccccc3)c2O)O1,inactive
11,COc1ccc(CCNC(=O)c2cc3cccc4c3n2CC(C)S4)c(OC)c1OC (stereo unspecified),31.6 µM (active)
12,CCCCc1c(-c2ccc(Br)cc2)ncn1CCc1ccccc1OC,inactive
13,O=C(c1cc(-c2ccco2)nc2ccccc12)N(Cc1nnc(-c2ccc(Cl)cc2)o1)C1CC1,28.2 µM (active)
14,COc1ccc(C2=Nc3cc(C)ccc3OC2)cc1,28.2 µM (active)
15,O=C(COC(=O)c1cc(S(=O)(=O)N2CCOCC2)ccc1Cl)NCCc1ccccc1,inactive
16,CCOC(=O)[C@]12CCCC=C1N(CCC1=CCCCC1)C(=O)[C@H](CC(=O)N1CCOCC1)C2,inactive
17,COc1ccc(CNC(=O)c2cc3cccc(OC)c3oc2=O)cc1,inactive
18,CCOC(=O)C1=CCC(c2ccc(F)cc2)N(S(=O)(=O)c2ccc(C)cc2)C1 (stereo unspecified),inactive
19,CCN(C(=O)COc1cccnc1[N+](=O)[O-])C1CCS(=O)(=O)C1 (stereo unspecified),28.2 µM (active)

# Reference: PubChem BioAssay AID651965 (National Center for Advancing Translational Sciences (NCATS), 2013)
